Source: PubChem BioAssay (several laboratories)
BoNT A protease: BoNT A light chain protease inhibition; multiplex microsphere protease substrate cleavage, flow cytometry; inhibition, % at 10 µM; 360,000 tested, 0.17% active; note: plate controls were buffer without enzyme for full effect and enzyme alone for no effect
Bead autofluor: compound fluorescence in toxin protease inhibitor counterscreen | 360,000 tested, 3.1% active | fluorescence intensity (test concentration not listed) | compound autofluorescence counterscreen, microsphere flow cytometry; stronger effect = higher value; in the data active = fluorescence intensity above about 16000; inconclusive = no clear call, values can overlap the other calls
Anthrax LF inh2: anthrax lethal factor protease inhibition | multiplex microsphere protease cleavage assay, LF | inhibition, % at 10 µM | 360,000 tested, 0.12% active; note: plate controls were buffer without enzyme for full effect and enzyme alone for no effect
Target sequence (P15917 whole entry, looked up): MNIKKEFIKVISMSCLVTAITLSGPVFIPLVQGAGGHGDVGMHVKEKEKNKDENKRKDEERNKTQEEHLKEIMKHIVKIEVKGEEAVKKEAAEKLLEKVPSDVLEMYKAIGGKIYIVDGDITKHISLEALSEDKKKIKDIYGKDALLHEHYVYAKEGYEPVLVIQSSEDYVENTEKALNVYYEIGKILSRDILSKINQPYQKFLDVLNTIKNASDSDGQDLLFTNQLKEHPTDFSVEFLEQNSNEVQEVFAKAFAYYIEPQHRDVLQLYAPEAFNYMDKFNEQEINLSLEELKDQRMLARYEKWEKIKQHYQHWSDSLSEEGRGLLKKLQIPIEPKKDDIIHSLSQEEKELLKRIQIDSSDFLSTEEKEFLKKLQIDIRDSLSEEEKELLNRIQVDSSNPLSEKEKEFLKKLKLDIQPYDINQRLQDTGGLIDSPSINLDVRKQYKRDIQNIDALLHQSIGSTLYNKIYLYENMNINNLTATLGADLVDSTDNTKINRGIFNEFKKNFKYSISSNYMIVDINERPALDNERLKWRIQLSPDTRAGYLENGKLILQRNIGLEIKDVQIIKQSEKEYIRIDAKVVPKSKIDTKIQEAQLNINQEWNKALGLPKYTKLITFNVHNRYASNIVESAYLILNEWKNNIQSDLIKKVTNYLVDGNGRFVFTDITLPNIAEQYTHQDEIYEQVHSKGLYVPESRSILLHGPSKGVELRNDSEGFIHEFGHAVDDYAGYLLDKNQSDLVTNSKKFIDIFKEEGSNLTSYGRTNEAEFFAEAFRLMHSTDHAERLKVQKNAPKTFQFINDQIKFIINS
TcdB GH inh: blocks C. difficile toxin B glycohydrolase activity; P18177; TcdB glycohydrolase enzymatic assay, plate reader; inhibition, % at 9.99 µM; 350,000 tested, 0.24% active; AID 652162; in the data active = inhibition above about 10%
BoNT-F LC inh: inhibitors of Botulinum neurotoxin F light chain protease; inhibition, % at 10 µM; Multiplex microsphere protease cleavage assay, flow cytometry; 360,000 tested, 0.22% active; in the data active = inhibition above about 35%, passing the limit was not always enough; inconclusive = no clear call, values can overlap the other calls; note: plate controls were buffer without enzyme for full effect and enzyme alone for no effect
* marks the source's active call; other numbers are inactive results; ? = inconclusive; . = no result shown. Shown is part of a subset that was picked to be rich in hits. Cut-off read from the data, not from the text of the source, unless noted: active = inhibition above about 30%; inconclusive = no clear call, values can overlap the other calls; inactive = below that.

SMILES	BoNT A protease	Bead autofluor	Anthrax LF inh2	TcdB GH inh	BoNT-F LC inh
O=C1CC(N2C(=O)/C(=C/C=C/c3ccccc3)SC2=S)C(=O)N1c1ccccc1 (stereo unspecified)	64*	2114	35*	2	21
C[C@H]1CN([C@@H](C)CO)C(=O)Cc2cc(NC(=O)Nc3ccccc3)ccc2O[C@@H]1CN(C)C(=O)Nc1ccc(F)cc1	.	.	.	0	.
CC(/C=C/c1ccccc1)=N\Nc1nc(-c2ccccc2)cs1	-3	24306*	-3	-1	-4
Cc1ccnc(NC2(C(F)(F)F)N=C(c3ccccc3)NC2=O)c1 (stereo unspecified)	3	19679*	-3	.	5
CCCC#Cc1cnc2c(c1)C(=O)N([C@@H](C)CO)C[C@H](C)[C@H](CN(C)C(=O)Nc1ccccc1F)O2	.	.	.	0	.
FC(F)(F)c1cc(-c2ccco2)nc(N2CCN(Cc3ccccc3)CC2)n1	-6	21755*	-4	.	-9
CCc1ccc(-c2cn3c(n2)SCC3)cc1	0	2454	1	1	0
O=C(CSc1nc2ccccc2c(=O)n1Cc1ccccc1)NCc1ccco1	0	10801	-2	.	-2
CC(=O)Nc1nc(COc2ccc3ccccc3c2)cs1	-2	23460*	-8	.	-1
COc1ccc(-c2c(C)nn(-c3ccccc3)c2N)cc1	?	20023*	-1	.	5
COCC(=O)N1CCC2(CC1)CN(S(C)(=O)=O)[C@H](CO)c1[nH]c3cc(OC)ccc3c12	.	.	.	1	.
CCCC#Cc1cnc2c(c1)C(=O)N([C@@H](C)CO)C[C@@H](C)[C@@H](CN(C)C(=O)c1cccnc1)O2	.	.	.	0	.
CCNC(=O)NC(=O)C(C)OC(=O)c1oc2ccc(OC)cc2c1C (stereo unspecified)	4	21371*	-21	.	4
c1ccc(CN2CCOCCOCCOCC2)cc1	4	3594	-6	0	?
Cc1ccc(C2C(=O)N(C3CCCC3)CC(=O)N2CC2COc3ccccc3O2)cc1 (stereo unspecified)	9	19758*	-6	.	9
CCOC(=O)CSc1nc2c(sc(=S)n2-c2ccc(OCC)cc2)c(=O)[nH]1	0	4224	-5	2	3
C[C@H](O)C#Cc1cnc2c(c1)C(=O)N([C@@H](C)CO)C[C@@H](C)[C@@H](CN(C)C(=O)c1ccc(F)cc1)O2	.	.	.	0	.
Cc1ccc(C)c(S(=O)(=O)NCc2ccc(C(=O)N3CCCCC3C)cc2)c1 (stereo unspecified)	2	18934*	-12	.	4
CCn1c(=S)[nH]c2c(=O)n(C)c(=O)n(C)c21	-1	2980	-3	46*	-15
Cc1c(Cl)cccc1N1C(=O)c2ccccc2C1=O	?	25160*	-4	.	-7
NC(=O)c1nn(-c2ccc(Oc3ccccc3)cc2)c(=O)cc1O	-1	4640	-12	2	-4
C[C@H]1CN([C@@H](C)CO)C(=O)c2c(c3ccccc3n2C)-c2ccccc2CO[C@@H]1CN(C)C(=O)Nc1cccc(Cl)c1Cl	.	.	.	0	.
C[C@@H]1CN([C@H](C)CO)C(=O)c2cc(NS(=O)(=O)c3ccc(Cl)cc3)ccc2O[C@@H](C)CCCCO[C@@H]1CN(C)C(=O)c1ccncc1	.	.	.	1	.
COC(=O)C1=CN(Cc2ccc(F)cc2)C=C(C(=O)OC)C1c1cc(OC)c(OC)c(OC)c1	-5	3925	-16	1	-18
O=C(CSCC(=O)Nc1cccc2ccccc12)Nc1cccc2ccccc12	0	4775	2	-1	-10
SMILES	BoNT A protease	Bead autofluor	Anthrax LF inh2	TcdB GH inh	BoNT-F LC inh
Cc1ccnc(NS(=O)(=O)c2ccc(NC(=O)Cc3cccs3)cc2)n1	?	21122*	-1	.	-2
O=C(COc1ccccc1)NNc1c2ccccc2nc2ccccc12	1	2670	-4	.	-12
Cc1cnc(C(=O)OCC(=O)c2c[nH]c3ccccc23)cn1	5	9016	12	0	?
CC(C)NC(=O)N(C)C[C@@H]1Oc2ccc(NS(=O)(=O)c3cn(C)cn3)cc2C(=O)N([C@H](C)CO)C[C@@H]1C	.	.	.	1	.
Cn1cccc1Cc1nnc(SCC(=O)NCc2ccco2)n1-c1ccc(F)cc1	?	22151*	-6	-2	4
COc1ccccc1-c1cc(C(=O)Nc2cccnc2)no1	1	22187*	-1	.	1
COc1ccc(OC)c(NC=C2C(=O)OC3(CCCCC3)OC2=O)c1	10	18401*	2	.	14
COC(=O)c1c(NC(=O)C2CC=CCC2C(=O)O)sc(C)c1C (stereo unspecified)	?	22701*	3	.	1
Cc1cc(C(=O)CSc2n[nH]c(N)n2)c(C)n1-c1ccc(F)cc1	?	22336*	-3	.	-3
C[C@H](O)C#Cc1ccc2c(c1)O[C@@H](CN(C)Cc1ccncc1)[C@H](C)CN([C@H](C)CO)S2(=O)=O	.	.	.	0	.
